Experimental findings from PubChem BioAssay AID1671190 (National Center for Advancing Translational Sciences (NCATS), 2021) are described below.

About 6,100 (1.1%) of roughly 580,000 compounds were called active. About 15% were inconclusive and are not listed. Shown is part of a subset that was picked to be rich in actives. Unmarked numbers belong to inactive results. Calls come from the whole dose curve; as a rule, active = well fitted inhibition curve with a large enough effect; inconclusive = small, poorly fitted or top-dose-only effect, or another doubt; inactive = no such curve, though single readings can be large or run the other way.
% is set by controls: 0 for no effect and ±100 for the full control effect; potency is the fitted concentration of half-maximal effect.

Chain of Polyunsaturated fatty acid lipoxygenase ALOX12 (Homo sapiens) (P18054 whole entry, looked up): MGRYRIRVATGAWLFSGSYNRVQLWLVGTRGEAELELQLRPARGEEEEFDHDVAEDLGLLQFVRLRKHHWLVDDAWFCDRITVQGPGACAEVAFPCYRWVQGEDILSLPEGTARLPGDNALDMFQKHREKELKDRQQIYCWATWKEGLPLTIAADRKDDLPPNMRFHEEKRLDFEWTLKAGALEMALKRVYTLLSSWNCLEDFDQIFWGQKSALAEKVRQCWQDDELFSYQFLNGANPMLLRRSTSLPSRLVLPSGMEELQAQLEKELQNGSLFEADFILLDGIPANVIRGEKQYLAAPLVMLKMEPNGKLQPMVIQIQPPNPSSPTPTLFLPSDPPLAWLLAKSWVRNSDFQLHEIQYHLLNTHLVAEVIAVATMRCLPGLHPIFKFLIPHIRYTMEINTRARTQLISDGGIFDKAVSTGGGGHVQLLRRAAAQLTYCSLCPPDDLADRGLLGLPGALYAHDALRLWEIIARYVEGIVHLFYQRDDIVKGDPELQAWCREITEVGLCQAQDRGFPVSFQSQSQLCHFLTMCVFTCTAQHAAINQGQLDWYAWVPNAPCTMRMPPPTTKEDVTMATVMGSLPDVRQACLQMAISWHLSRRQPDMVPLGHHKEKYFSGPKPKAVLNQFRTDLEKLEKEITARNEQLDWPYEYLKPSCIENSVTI

The assay concerns the target Polyunsaturated fatty acid lipoxygenase ALOX12 (Homo sapiens) (UniProt P18054). The experiment in a line: Primary qHTS assay for inhibitors of human arachidonate 12S-lipoxygenase (ALOX12): Round 2. As to conditions: purified 12hLO, xylenol orange hydroperoxide absorbance; series mostly up to 108 µM; activity change, negative = inhibition: at the top concentration. An outline of the steps: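 Purified human 12hLO (150 nM final) in 25 mM Hepes, 0.01% Triton X-100, pH 7.0 was preincubated 15 min at room temperature with compound. Then 40 uM arachidonic acid was added, 30 min. Hydroperoxide was read by Fe-XO absorbance ratio 573/405 nm.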
Background: Quantitative high-throughput screening tests each substance at several concentrations.
As to `CCC1c2nccn2CCCN1C(=O)c1ccc(Cn2cncn2)o1` (stereo unspecified), the “activity change, negative = inhibition” value is 49%. In the case of `CCOC(=O)C(NS(=O)(=O)c1ccc(C)cc1)(C(F)(F)F)P(=O)(OCC(C)C)OCC(C)C` (stereo unspecified), the Potency is 39.8 µM (active). Take `CCCC1CCC(=NNC(=S)NCCc2ccccc2)CC1` (stereo unspecified): the Potency is 44.7 µM (active).

With `CC(=O)NC(NC(=S)Nc1c(C)n(C)n(-c2ccccc2)c1=O)C(Cl)(Cl)Cl` (stereo unspecified), the “activity change, negative = inhibition” value is -12.2%. In the case of `CCNc1ncc(CN2CCN(c3cccc(C(F)(F)F)c3)CC2)cn1`, the “activity change, negative = inhibition” value is 51.7%. Same read-out and setting: to `CCCOc1ccc(C2C(C(=O)c3ccc(C)o3)=C(O)C(=O)N2CCCn2ccnc2)cc1` (stereo unspecified) belongs -23.1%.

On to `CC(C)(C)c1ccc(C(=O)NNC(=O)C2CC2)cc1`, for which the “activity change, negative = inhibition” value was -4.22%.

As to `COc1ccc(Br)cc1/C=N/Nc1ccc(S(=O)(=O)Nc2ccccc2C(=O)O)cc1[N+](=O)[O-]`, the Potency was 14.1 µM (active). As for `O=c1oc2ccccc2cc1S(=O)(=O)c1cccc(Cl)c1`, the “activity change, negative = inhibition” value was -19.4%. As to `COc1ccc(-c2nc(CSCC(=O)N(C)c3ccccc3)co2)cc1`, the Potency entry was “inactive”. Regarding `Cc1c(Cl)cccc1NC(=O)[C@@]1(CC(=O)O)CC(/C=C/c2ccccc2)=NO1`, the “activity change, negative = inhibition” value was -17.8%. Regarding `Clc1ccccc1CSc1nnc(-c2ccco2)c(-c2ccco2)n1`, the Potency is 3.55 µM (active). As for `CCN(CC)C(=O)CSc1ncc(-c2ccc(Br)cc2)o1`, the “activity change, negative = inhibition” value is -26.6%. The same measure, in the same setting: to `O=C(CCC1CCN(S(=O)(=O)c2ccccc2)CC1)NCCc1ccccc1` belongs 17.6%; to `COCCCNC(=O)CCn1ccc2cc(S(=O)(=O)N3CCCCC3)ccc21`, -21.4%; to `COc1ccc(Cn2c(CN(C)S(C)(=O)=O)n[nH]c2=O)cc1`, 68.5%.

On to `Cn1c(=O)c2c(nc(CN3CCc4ccccc4C3)n2CCCc2ccccc2)n(C)c1=O`, for which the “activity change, negative = inhibition” value was 10.8%. The same measure, in the same setting: as for `Cn1c(=O)[nH]c(=O)c2c1nc(SCCO)n2Cc1ccc(Cl)cc1`, the figure is -28.4%; as for `Cc1nc2c(c(C)c1CCC(=O)NCCN1CCCC1)c(=O)n(C)c(=O)n2C`, 39.2%. For `O=C(CN1CCN(Cc2ccc(Cl)cc2)C1=O)NCc1ccc(F)cc1`, the “activity change, negative = inhibition” value is -16.3%. In the case of `O=C(NCCCNC(=O)c1nc2ccccc2c(=O)[nH]1)c1cccnc1`, the “activity change, negative = inhibition” value was 44.5%. Still for that read-out and setting: as for `CCn1ccnc1CN(C)Cc1cccc(OCC(O)CN(C)C2CCCCC2)c1` (stereo unspecified), the figure is 82.8%.

With `O=C(CCS(=O)(=O)c1ccc2c(c1)CCN2C(=O)C1CC1)Nc1ccc(F)c(F)c1`, the “activity change, negative = inhibition” value is -11%. For `Cc1ccc(S(=O)(=O)N2CCN(CC(=O)NC(C)c3cccs3)CC2)cc1` (stereo unspecified), the Potency was 0.708 µM (active).

Consider `Nc1nc2c(s1)C(c1ccccc1)CC(=O)N2` (stereo unspecified), for which the Potency was 22.4 µM (active). On to `Cc1ccc(NC(=O)CN2C(=O)C(C)(C)c3cc(S(=O)(=O)N4CCCCC4)ccc32)cc1F`, for which the “activity change, negative = inhibition” value was 1.73%.

Regarding `CN(CC(=O)Nc1ccc(Cl)cc1)C(=O)c1ccc(COc2ccccc2)cc1`, the “activity change, negative = inhibition” value is -58.7%. Same read-out and setting: as for `Cc1ccc(-c2cc(N3CCCN(C(=O)COc4ccccc4)CC3)n[nH]2)cc1C`, the figure is 27.5%. As for `CCC(=O)N1N=C(c2ccc(OC)cc2)CC1c1cn(-c2ccccc2)nc1-c1cccs1` (stereo unspecified), the “activity change, negative = inhibition” value is -24.7%. In the case of `COc1cccc(NC(=O)C2(C#N)CCCC2)c1`, the “activity change, negative = inhibition” value was 43.9%.

`Cc1ccc(S(=O)(=O)/N=C(/NC(=S)Nc2c(C)n(C)n(-c3ccccc3)c2=O)c2ccccc2)cc1`: the Potency is 28.2 µM (active). For the molecule `Cc1csc(NC(=S)Nc2cccc(Cl)c2)n1`, the Potency is 8.91 µM (active). `CCCn1nc(C(=O)Nc2ccc(OC)c(S(=O)(=O)N(C)C)c2)c2ccccc2c1=O`: the “activity change, negative = inhibition” value was 7.45%. Still for that read-out and setting: as for `Cc1ccccc1/C=C/C(=O)NC(C)CO` (stereo unspecified), the figure is 31.2%; as for `Cc1cc(CN2CCN(Cc3nc(C(C)(C)C)no3)CC2)no1`, 2.24%. As to `O=C(NCCc1ccccc1)Oc1ccc(Cl)cc1`, the “activity change, negative = inhibition” value is 0%. As to `Clc1ccc(-c2nc(-c3ccc(Br)o3)no2)cc1`, the “activity change, negative = inhibition” value was 14.2%.

`COc1ccc(C)cc1Nc1nc(C)nc2c1oc1ccccc12`: the Potency is 35.5 µM (active).

For the molecule `CCc1ccccc1NC(=O)CSc1nc2ccccc2nc1C`, the “activity change, negative = inhibition” value is -0.561%.

For the molecule `CCOC(=O)C[C@H]1c2ccc(C(F)(F)F)cc2S(=O)(=O)N1c1ccccc1`, the “activity change, negative = inhibition” value is -16.8%. As for `O=C(NCCCN1CCN(Cc2ccccc2)CC1)c1ccccc1C(F)(F)F`, the “activity change, negative = inhibition” value is 16.1%. For `S=c1[nH]nc(CSCc2ccc(Cl)cc2Cl)n1-c1ccccc1`, the Potency was 28.2 µM (active). With `C=CCNCc1ccc(Cl)c(Cl)c1`, the “activity change, negative = inhibition” value is -1.75%. `CCN1CN(Cc2ccccc2)CNC1=S`: the “activity change, negative = inhibition” value was -19.3%.

In the case of `CCOc1ccccc1NC(=O)c1cnc(N2CCCCC2)c2ccccc12`, the “activity change, negative = inhibition” value is 7.78%. As for `Cc1cccc(CN2CCN(C3CN(Cc4cn(Cc5cc(C)cc(C)c5)nn4)S(=O)(=O)C3)CC2)c1` (stereo unspecified), the “activity change, negative = inhibition” value is -26.8%. On to `CC(C)(C)c1ccc2c(c1)OCCOCCOCCOc1ccc(C(C)(C)C)cc1OCCOCCOCCO2`, for which the “activity change, negative = inhibition” value was -22.8%.

Take `CCOc1ccccc1NC(=O)C1CCN(S(=O)(=O)c2c(C)nn(C)c2C)CC1`: the “activity change, negative = inhibition” value was 24.8%. With `CCCNC(=O)C1(C)CCCN(Cc2cccc(C(F)(F)F)c2)C1` (stereo unspecified), the “activity change, negative = inhibition” value is -21.5%. Turning to `CCOC(=O)N1CCN(Cc2nc3c(c(=O)[nH]c(=O)n3C)n2Cc2ccc(F)cc2)CC1`, the “activity change, negative = inhibition” value was -2.99%. For the molecule `CN(CCOc1ccccc1)C(=O)c1cc(-c2ccco2)nc2ccccc12`, the Potency was 31.6 µM (active).
